From PubChem BioAssay (NCI) come the findings set out here.

Compounds without any hit were thinned out: in the full panel of roughly 83,000, 20% have a hit.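 Single-dose data. Exposure time 48 hours. Values below 10 considered active.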 Unmarked numbers belong to inactive results. Active and inactive are the calls of the source.

Among the test systems are NCI-H23 lung; NCI-H226 lung; NCI-H322M lung; HOP-62 NSCLC; NCI-H460 lung; NCI-H522 lung; A549/ATCC NSCLC; 786-0 renal; COLO 205 colon; DU-145 prostate; K-562 leukemia; MALME-3M melanoma; MDA-MB-231 breast; RXF 393 renal; SF-268 CNS; SF-295 CNS; SF-539 CNS; UACC-257 melanoma; M14 melanoma.
Holding throughout (assay): NCI-60 one-dose screen, 48 h (100 = growth as untreated, 0 = no growth, -100 = all killed)
Holding throughout (conditions): 10 µM unless noted

Take `COc1ccc2[nH]cc(C3(c4c[nH]c5ccc(OC)cc45)C(=O)Nc4ccc(Cl)cc43)c2c1`: the growth in the test on NCI-H23 lung was 80.3%; in the test on NCI-H226 lung it was 108%; in the test with NCI-H322M lung it was 85.5%; with HOP-62 NSCLC it was 85.2%; in the test with NCI-H460 lung, 6.57% (active); in the test on NCI-H522 lung, 65.7%. In addition, the growth in the test on A549/ATCC NSCLC was 63.6%; in the test with 786-0 renal, 74.1%; with COLO 205 colon it was 69.2%; in the test with DU-145 prostate, 66.9%; with K-562 leukemia, 6.2% (active); in the test on MALME-3M melanoma, 78.9%. Further, the growth in the test on MDA-MB-231 breast is 82.4%; in the test on RXF 393 renal, 94.5%; with SF-268 CNS, 40.8%; in the test with SF-295 CNS, 59.6%; with SF-539 CNS, 74.8%; in the test on UACC-257 melanoma, 86.5%. Further, in the test on M14 melanoma, the growth is 73.8%.

For `O=c1oc2ccccc2cc1-c1cc(-c2ccc(-c3cc(-c4cc5ccccc5oc4=O)nc(-c4cc5ccccc5oc4=O)c3)cc2)cc(-c2cc3ccccc3oc2=O)n1`, the growth in the test on NCI-H23 lung was 98.5%; in the test with NCI-H226 lung, 97.8%; in the test with NCI-H322M lung, 108%; in the test on HOP-62 NSCLC, 93.3%; in the test with NCI-H460 lung, 106%; in the test on NCI-H522 lung, 97%. For the same molecule, the growth in the test on A549/ATCC NSCLC was 101%; in the test with 786-0 renal, 107%; with COLO 205 colon, 103%; in the test on DU-145 prostate it was 107%; in the test with K-562 leukemia, 94.8%; in the test on MALME-3M melanoma it was 98.3%. In addition, the growth was 94.4% in the test with MDA-MB-231 breast; 118% in the test on RXF 393 renal; 104% in the test on SF-268 CNS; 111% in the test on SF-295 CNS; 93.2% with SF-539 CNS; 103% in the test on UACC-257 melanoma. For the same molecule, the growth in the test on M14 melanoma was 103%.

Regarding `NC(N)=NC1CCCCC1`, the growth in the test on NCI-H23 lung was 101%; with NCI-H226 lung it was 101%; in the test with NCI-H322M lung, 102%; in the test on HOP-62 NSCLC it was 108%; with NCI-H460 lung, 113%; in the test on NCI-H522 lung, 85.8%. Further, the growth in the test with A549/ATCC NSCLC was 94.1%; in the test on 786-0 renal, 98.1%; with COLO 205 colon it was 118%; in the test on DU-145 prostate it was 22.3%; with K-562 leukemia, 93.5%; in the test with MALME-3M melanoma, 101%. The growth in the test on MDA-MB-231 breast is 117%; with RXF 393 renal, 97.3%; in the test with SF-268 CNS, -15.8% (active); in the test with SF-295 CNS, 120%; in the test with SF-539 CNS it was 105%; with UACC-257 melanoma, 90.6%. In addition, the growth with M14 melanoma was 103%.

`CNC1=C([N+](=O)[O-])C(c2ccccc2O)C(C#N)=C(c2cccs2)O1` (stereo not given): the growth in the test with NCI-H23 lung was 99.1%; with NCI-H226 lung, 97.5%; in the test on NCI-H322M lung it was 98.6%; in the test on HOP-62 NSCLC, 88%; in the test on NCI-H460 lung it was 105%; in the test with NCI-H522 lung, 7.12% (active). Moreover, the growth was 99.7% in the test with A549/ATCC NSCLC; 93.2% in the test on 786-0 renal; 101% in the test on COLO 205 colon; 103% in the test with DU-145 prostate; 63.8% in the test on K-562 leukemia; 52.8% with MALME-3M melanoma. Moreover, the growth with MDA-MB-231 breast was 93.8%; in the test with RXF 393 renal it was 89.7%; in the test with SF-268 CNS, 96.3%; with SF-295 CNS it was 102%; with SF-539 CNS, 95.6%; in the test with UACC-257 melanoma it was 78.3%. Moreover, the growth in the test on M14 melanoma is 93.4%.

With `OC(COCc1ccccc1)COCc1ccccc1`, the growth in the test on NCI-H23 lung was 110%; in the test on NCI-H226 lung, 106%; in the test with NCI-H322M lung, 112%; in the test with HOP-62 NSCLC, 106%; in the test on NCI-H460 lung, 112%; with NCI-H522 lung, 100%. Further, the growth is 99.9% in the test with A549/ATCC NSCLC; 108% with 786-0 renal; 110% with COLO 205 colon; 122% in the test with DU-145 prostate; 99.3% in the test with K-562 leukemia; 105% in the test with MALME-3M melanoma. The growth in the test with MDA-MB-231 breast was 108%; with RXF 393 renal it was 119%; in the test on SF-268 CNS, 115%; with SF-295 CNS, 108%; in the test on SF-539 CNS, 110%; with UACC-257 melanoma it was 97.9%. For the same molecule, in the test with M14 melanoma, the growth is 103%.

On to `O=C(/C=C/c1ccccc1Br)c1cccc(OCCCCOc2cccc(C(=O)/C=C/c3ccccc3Br)c2)c1`, for which the growth with NCI-H23 lung is 89.3%; in the test on NCI-H226 lung it was 89.9%; in the test with NCI-H322M lung it was 98.8%; in the test on HOP-62 NSCLC, 103%; with NCI-H460 lung, 95.5%; in the test with NCI-H522 lung, 90.7%. For the same molecule, the growth was 87.7% in the test on A549/ATCC NSCLC; 104% in the test with 786-0 renal; 103% with COLO 205 colon; 104% with DU-145 prostate; 94.6% in the test with K-562 leukemia; 99.6% in the test on MALME-3M melanoma. Moreover, the growth with MDA-MB-231 breast is 104%; in the test on RXF 393 renal, 96.9%; in the test with SF-268 CNS, 101%; with SF-295 CNS, 95.5%; with SF-539 CNS it was 102%; in the test with UACC-257 melanoma, 94.1%. Further, the growth in the test on M14 melanoma is 88%.

`CC(C)C/C=C/C=C/C(=O)N[C@@H](CC(N)=O)C(=O)N[C@@H]1C(=O)N[C@H](c2ccc(O)cc2)C(=O)N[C@H](CCCN)C(=O)N[C@H]([C@@H](C)O)C(=O)N[C@H](c2ccc(O)cc2)C(=O)N[C@H](c2ccc(O)cc2)C(=O)N[C@H]([C@H](C)O)C(=O)N[C@H](Cc2ccccc2)C(=O)N[C@H](CCCN)C(=O)N[C@H](c2ccc(O[C@H]3O[C@@H](CO)[C@@H](O)[C@@H](O)[C@H]3O[C@@H]3O[C@H](CO)[C@H](O)[C@H](O)[C@@H]3O)cc2)C(=O)N[C@H]([C@H](C)O)C(=O)N[C@H](c2ccc(O)cc2)C(=O)NCC(=O)N[C@H](CC(C)C)C(=O)N[C@H](C)C(=O)N[C@H](c2ccc(O)c(Cl)c2)C(=O)O[C@@H]1C(N)=O`: the growth is 39.5% with NCI-H23 lung; 68.6% with NCI-H226 lung; 57.5% with NCI-H322M lung; 53.4% in the test on HOP-62 NSCLC; 15.6% in the test on NCI-H460 lung; 78.1% in the test with NCI-H522 lung. Also, the growth is 91.8% in the test with A549/ATCC NSCLC; -48.7% (active) in the test with 786-0 renal; 101% in the test with COLO 205 colon; 90.6% with DU-145 prostate; 30.8% in the test with K-562 leukemia; 23.4% in the test on MALME-3M melanoma. Also, the growth in the test on MDA-MB-231 breast was -4.62% (active); with RXF 393 renal, 44.9%; with SF-268 CNS, 59.9%; in the test with SF-295 CNS, 20.1%; in the test with SF-539 CNS it was 4.24% (active); in the test on UACC-257 melanoma it was 6.54% (active). The growth with M14 melanoma was 44.4%.

Take `CNC(=O)c1c(NC(=O)c2ccc(C(C)C)cc2)sc2c1CCC(=O)C2`: the growth in the test with NCI-H23 lung was -1.47% (active); in the test with NCI-H226 lung, -24.5% (active); in the test with NCI-H322M lung, 17.6%; in the test with HOP-62 NSCLC it was 12%; in the test on NCI-H460 lung it was 7.34% (active); in the test with NCI-H522 lung, -26.3% (active). The growth in the test with A549/ATCC NSCLC was 15.9%; in the test with 786-0 renal, 13%; in the test with COLO 205 colon, -70.3% (active); in the test with DU-145 prostate, 23.4%; with K-562 leukemia, 1.86% (active); in the test on MALME-3M melanoma, -45.3% (active). The growth in the test on MDA-MB-231 breast is -55.9% (active); in the test on RXF 393 renal, -32.9% (active); with SF-268 CNS, 15.3%; in the test on SF-295 CNS, -29.4% (active); in the test with SF-539 CNS, -63.7% (active); in the test with UACC-257 melanoma, 1.16% (active). Further, the growth in the test on M14 melanoma was -39.4% (active).

With `N=C(N)c1ccc(NCCNc2ccc(C(=N)N)cc2)cc1`, the growth is 85.9% with NCI-H23 lung; 62.6% in the test on NCI-H226 lung; 95.5% with NCI-H322M lung; 121% in the test with HOP-62 NSCLC; 50.3% in the test with NCI-H460 lung; 92.9% in the test on NCI-H522 lung. Also, the growth in the test with A549/ATCC NSCLC is 42.2%; in the test on 786-0 renal, 117%; in the test with COLO 205 colon, 142%; with DU-145 prostate it was 106%; with K-562 leukemia it was 82.1%; in the test with MALME-3M melanoma it was 100%. For the same molecule, the growth is 87.3% in the test on MDA-MB-231 breast; 98.3% in the test with RXF 393 renal; 113% with SF-268 CNS; 66.3% in the test with SF-295 CNS; 84.7% in the test on SF-539 CNS; 62.3% with UACC-257 melanoma. In addition, the growth in the test with M14 melanoma is 125%.

As for `Clc1nnc2c3ccccc3ccn12`, the growth in the test with NCI-H23 lung is 113%; in the test with NCI-H226 lung, 77.8%; in the test on NCI-H322M lung it was 119%; in the test with HOP-62 NSCLC, 98.5%; in the test on NCI-H460 lung, 105%; in the test on NCI-H522 lung, 103%. In addition, the growth in the test with A549/ATCC NSCLC was 102%; with 786-0 renal, 99.3%; in the test with COLO 205 colon it was 103%; in the test with DU-145 prostate, 105%; in the test on K-562 leukemia, 102%; in the test on MALME-3M melanoma it was 135%. In addition, the growth was 118% in the test on MDA-MB-231 breast; 97.6% in the test with RXF 393 renal; 97.6% with SF-268 CNS; 104% with SF-295 CNS; 109% in the test on SF-539 CNS; 105% in the test with UACC-257 melanoma. Besides, the growth with M14 melanoma was 106%.
